Experimental data reported in PubChem BioAssay (NCATS).
Inconclusive results are not listed. Active and inactive are the calls of the source. Unless noted, calls come from the whole dose curve; as a rule, active = well fitted cell-killing curve with a large enough effect; inconclusive = small, poorly fitted or top-dose-only effect; inactive = flat fitted curve, though single readings scatter.

Experiments:
[1] = Cell Viability - LYMP2-025 (AID 976); note: series mostly up to about 92 µM
Outline: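 Luminescent ATP readout after 24 hr treatment of a human lymphoblastoid line (LYMP2-025, 2500 cells/well, 37 C). Reagent developed 30 min at room temperature; AC50 fitted with the Hill equation.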

[2] = Cell Viability - LYMP2-002 (AID 977);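 note: series mostly up to about 92 µM; compound exposure lasted 24 h at 37 °C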
Outline: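 Human lymphoblastoid cells (2500/well) in complete medium were preincubated 5 hr at 37 C, then exposed to compounds for 24 hr at 37 C. Intracellular ATP was read by CellTiter-Glo luminescence; AC50 came from Hill-equation concentration-response fits.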

[3] = Cell Viability - LYMP2-006 (AID 978); note: series mostly up to about 92 µM; nearly all actives have a fitted effect of over 60% in size
Outline: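 Human lymphoblastoid cells, 2500 per well, were preincubated 5 hr at 37 C, then exposed to compounds for 24 hr at 37 C in complete medium. Viability was read as intracellular ATP by CellTiter-Glo luminescence; AC50 from Hill-equation fits of qHTS concentration-response data.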

[4] = Cell Viability - LYMP2-007 (AID 979);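 note: cells exposed to compound for 24 h before reading; nearly all actives have a fitted effect of over 60% in size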
Outline: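 Measured via luciferase-based ATP quantitation: lymphoblastoid cells, 24 hr compound exposure at 37 C, AC50 from Hill fits.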

[5] = Cell Viability - LYMP2-008 (AID 980); note: nearly all actives have a fitted effect of over 60% in size
Outline: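 Measured: ATP-dependent luminescence, proportional to viable cell number, in human lymphoblastoid cells treated 24 hr with compound in complete culture medium. Values are AC50s from Hill-equation modelling of qHTS titrations.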

[6] = Cell Viability - LYMP2-010 (AID 981); note: nearly all actives have a fitted effect of over 55% in size
Outline: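 This 24 hr viability screen uses LYMP2-010 lymphoblastoid cells, quantifies ATP via luciferase luminescence, and derives AC50 from Hill fits of qHTS concentration-response data.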

[7] = Cell Viability - LYMP2-012 (AID 982);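 note: cellular ATP by luciferase luminescence where a drop means cytotoxicity; cells exposed to compound for one day before reading; nearly all actives have a fitted effect of over 55% in size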
[8] = Cell Viability - LYMP2-014 (AID 983); note: series mostly up to about 92 µM; nearly all actives have a fitted effect of over 50% in size
Outline: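 Quantitative HTS in lymphoblastoid cells: 24 hr compound exposure, then CellTiter-Glo ATP luminescence. Positive control was tetraoctylammonium bromide, 6.4pM to 92 uM.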

[9] = Cell Viability - LYMP2-016 (AID 984); note: nearly all actives have a fitted effect of over 55% in size
Outline: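 Human lymphoblastoid cells (LYMP2-016), 2500/well in complete medium, preincubated 5 hr at 37 C, then compound-treated 24 hr at 37 C. Intracellular ATP read by CellTiter-Glo luminescence after 30 min at room temperature; AC50 from Hill-equation concentration-response fits.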

[10] = Cell Viability - LYMP2-018 (AID 985); note: nearly all actives have a fitted effect of over 50% in size
Outline: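 In this qHTS viability assay, cells are treated for 24 hr and cellular ATP is quantified by luciferase-based luminescence, with tetraoctylammonium bromide as positive control.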

[11] = Cell Viability - LYMP2-020 (AID 986); note: series mostly up to about 92 µM; nearly all actives have a fitted effect of over 55% in size
Outline: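 Cells at 2500 per well receive a 24 hr compound exposure at 37 C. Viability is measured as ATP-dependent luciferase luminescence, with AC50 modeled from qHTS concentration-response curves.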

[12] = Cell Viability - LYMP2-022 (AID 987); note: nearly all actives have a fitted effect of over 55% in size
Outline: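 In this qHTS cytotoxicity screen, compound titrations were incubated 24 hr at 37 C with human lymphoblastoid cells in complete medium. Luciferase-based ATP luminescence provided the viability signal.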

[13] = Cell Viability - LYMP2-024 (AID 988); note: nearly all actives have a fitted effect of over 60% in size
Outline: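 Cells at 2500 per well received compound for 24 hr after a 5 hr settling period. Viability was scored by CellTiter-Glo luminescence, with AC50 from Hill fits.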

[14] = Cell Viability - LYMP2-026 (AID 989); note: nearly all actives have a fitted effect of over 50% in size
Outline: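 Acute toxicity screen in complete culture medium, with 24 hr compound exposure at 37 C. Viability read as cellular ATP via luciferase reaction, with tetraoctylammonium bromide (6.4pM to 92 uM) as positive control.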

[15] = Cell Viability - LYMP1-002 - Assay at 24 hr (AID 993)
Outline: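 Viability was judged from intracellular ATP using a luciferase read-out, following a 24-hour compound incubation at 37 C of lymphoblastoid cells seeded at 2500 per well. Concentration-response data were fitted to the Hill equation for AC50.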

[16] = Cell Viability - LYMP1-002 - Assay at 40 hr (AID 994); note: nearly all actives have a fitted effect of over 60% in size
Outline: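 Concentration-dependent ATP loss after 40 hr treatment at 37 C defined toxicity; AC50 values were obtained by fitting the standard Hill equation.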

[17] = qHTS Assay for Identification of Small Molecule Inducers of Hypoxia Response (AID 2120; active = well fitted curve in the direction sought with a large enough effect in the signal ratio, with a control signal flat, not every such curve was filed as active; the % refers to the signal ratio)
Outline: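 HRE-bla ME-180, 2500 cells/well, 0.5% dialyzed FBS medium; cpd titration, 17 h 37 degrees C; CCF4 2.5 h RT; Ex 405, Em 460/530 ratio -> %Activity, AC50.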

[18] = target: Estrogen receptor (Homo sapiens) (UniProt P03372); assay: qHTS assay for small molecule antagonists of estrogen receptor alpha signaling (AID 588513; active = well fitted curve in the direction sought with a large enough effect in the signal ratio, with a control signal flat, not every such curve was filed as active; the % refers to the signal ratio)
Outline: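 ER-alpha-UAS-bla GripTite HEK 293 cells in medium with 2% charcoal/dextran-treated FBS were preincubated 4 h at 37 C, dosed with compound (1:2 titration), stimulated with 0.5nM 17-beta-estradiol for 18 h, then read by CCF4 beta-lactamase fluorescence.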

[19] = target: Estrogen receptor (Homo sapiens) (UniProt P03372); assay: qHTS assay for small molecule agonists of estrogen receptor alpha signaling (AID 588514; calls by dose curve; note: nearly all actives have a fitted effect of over 70% in size)
Outline: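 Fluorescence from CCF4 cleavage reports ER-alpha-driven beta-lactamase expression in HEK 293 cells treated 18 hrs at 37 C. Data normalized to 17-beta-estradiol (20 nM) and DMSO, fitted to Hill equation.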

Measured: Potency

Sequence of Estrogen receptor (Homo sapiens) (P03372 whole entry, looked up): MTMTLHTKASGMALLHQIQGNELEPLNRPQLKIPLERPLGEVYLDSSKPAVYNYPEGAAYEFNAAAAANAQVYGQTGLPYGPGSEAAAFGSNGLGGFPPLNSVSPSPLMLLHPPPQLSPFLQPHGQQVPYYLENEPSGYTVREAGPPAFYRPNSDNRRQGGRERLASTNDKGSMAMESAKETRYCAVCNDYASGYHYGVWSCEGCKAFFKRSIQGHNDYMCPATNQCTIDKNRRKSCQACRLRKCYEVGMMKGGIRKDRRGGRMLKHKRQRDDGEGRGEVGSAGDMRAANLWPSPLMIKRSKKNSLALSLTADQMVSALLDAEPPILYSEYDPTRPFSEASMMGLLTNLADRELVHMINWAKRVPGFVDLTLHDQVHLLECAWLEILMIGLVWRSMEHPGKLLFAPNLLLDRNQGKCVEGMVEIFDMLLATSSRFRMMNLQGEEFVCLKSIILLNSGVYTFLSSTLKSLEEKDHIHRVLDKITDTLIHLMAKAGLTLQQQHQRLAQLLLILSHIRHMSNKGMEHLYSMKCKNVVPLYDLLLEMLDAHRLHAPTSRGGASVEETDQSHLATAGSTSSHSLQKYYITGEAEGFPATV

C=CCCCC
inactive: all assays above

COC(=O)CC#N
inactive: all assays above

OC(CCl)CCl
not listed: [16]
inactive: all other assays above

CCCCCCCCC/C=C/CC1CC(=O)OC1=O (stereo not given)
inactive: all assays above

COc1ccc(N)c(OC)c1
inactive: all assays above

COC(=O)CCC(=O)OC
not listed: [15] | [16]
inactive: all other assays above

CCCCC(CC)COC(=O)CCCCC(=O)OCC(CC)CCCC (stereo not given)
not listed: [12]
inactive: all other assays above

C/C=C1\CC2C=CC1C2 (stereo not given)
not listed: [9]
inactive: all other assays above

Cc1ccccc1C(N)=O
not listed: [15]
inactive: all other assays above

CCCCCCCCCCCCOCC1CO1 (stereo not given)
inactive: all assays above

C=CCOC(=O)CCCCCCCC
not listed: [15]
inactive: all other assays above

O=[N+]([O-])c1cccc(Cl)c1
not listed: [13]
inactive: all other assays above

CCc1ccccc1
not listed: [10]
inactive: all other assays above

Cc1ccc(C(C)(C)C)cc1
inactive: all assays above

C=C(C)C1CC=C(C)C(OC(C)=O)C1 (stereo not given)
not listed: [9] | [15]
inactive: all other assays above

Cc1cccc2ccccc12
not listed: [8]
inactive: all other assays above

Cc1cccc(C)c1
not listed: [13]
inactive: all other assays above
